Laboratory results: publication PMC4081100, “A DNA-binding-site landscape and regulatory network analysis for NAC transcription factors in Arabidopsis thaliana”

Experiments:
Assay in all cases: universal protein binding microarray (PBM); transcription factors of Arabidopsis thaliana; high values mean tight binding
Conditions in all cases: protein: recombinant; tags: GST; chain copies: 2; dsDNA, one strand shown
GST-ANAC092(1-176) = target: T1, GST-ANAC092(1-176) (Arabidopsis thaliana, UniProt Q9FKA0 1-176)
T1 sequence: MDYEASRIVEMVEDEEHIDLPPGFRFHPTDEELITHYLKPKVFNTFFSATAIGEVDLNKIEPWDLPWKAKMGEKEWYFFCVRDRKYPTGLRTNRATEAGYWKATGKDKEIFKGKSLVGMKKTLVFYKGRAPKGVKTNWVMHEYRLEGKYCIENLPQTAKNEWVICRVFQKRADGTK
Method in brief: (§1)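 GST-tagged proteins (NAC-domain, full-length or DNA-binding-domain) were induced in cells, with zinc acetate supplied for zinc-finger proteins, then purified on glutathione–Sepharose 4B. Each was tested in duplicate at 200 to 500 nM final on custom all-10-mer Agilent 4 × 180K arrays rendered double-stranded by primer extension. The binding value is the normalised enrichment score (E-score) across gapped and ungapped 8-mers.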

GST-NTL6(1-168) = GST-NTL6(1-168) (Arabidopsis thaliana, UniProt Q9SCK6 1-168)
Sequence of GST-NTL6(1-168) (Q9SCK6 1-168): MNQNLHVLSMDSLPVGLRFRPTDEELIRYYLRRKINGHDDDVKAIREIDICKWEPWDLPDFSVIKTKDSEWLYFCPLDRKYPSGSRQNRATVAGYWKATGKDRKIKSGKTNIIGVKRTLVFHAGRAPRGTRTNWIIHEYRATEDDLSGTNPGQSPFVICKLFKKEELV
Method in brief: as §1

GST-ANAC055(1-171) = target: T2, GST-ANAC055(1-171) (Arabidopsis thaliana, UniProt Q9LDY8 1-171)
T2 sequence: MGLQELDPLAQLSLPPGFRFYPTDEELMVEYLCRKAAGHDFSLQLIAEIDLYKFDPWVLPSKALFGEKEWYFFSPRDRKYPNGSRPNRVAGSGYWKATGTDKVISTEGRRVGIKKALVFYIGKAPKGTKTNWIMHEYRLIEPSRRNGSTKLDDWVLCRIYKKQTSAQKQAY
Method in brief: as §1

GST-ATAF1 NAC domain = target: T3, GST-ATAF1 NAC domain (Arabidopsis thaliana, UniProt Q39013 7-158)
T3 sequence: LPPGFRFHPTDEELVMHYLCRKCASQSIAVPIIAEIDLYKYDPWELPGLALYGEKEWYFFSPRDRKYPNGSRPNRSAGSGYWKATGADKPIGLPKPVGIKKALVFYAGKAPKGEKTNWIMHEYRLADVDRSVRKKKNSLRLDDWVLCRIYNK
Method in brief: as §1

[1] = target: T4, GST-ANAC092(1-285) full length (Arabidopsis thaliana, UniProt Q9FKA0 1-285)
T4 sequence: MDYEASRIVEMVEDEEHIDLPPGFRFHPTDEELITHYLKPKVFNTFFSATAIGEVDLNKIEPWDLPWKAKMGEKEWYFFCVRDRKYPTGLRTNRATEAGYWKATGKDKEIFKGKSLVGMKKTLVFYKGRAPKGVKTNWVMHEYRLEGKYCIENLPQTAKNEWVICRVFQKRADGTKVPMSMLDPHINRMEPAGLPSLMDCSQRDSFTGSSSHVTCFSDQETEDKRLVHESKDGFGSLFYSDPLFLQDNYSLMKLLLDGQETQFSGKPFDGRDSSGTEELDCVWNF
Method in brief: as §1

GST-NST2(1-184) = target: T5, GST-NST2(1-184) (Arabidopsis thaliana, UniProt Q9M274 1-184)
T5 sequence: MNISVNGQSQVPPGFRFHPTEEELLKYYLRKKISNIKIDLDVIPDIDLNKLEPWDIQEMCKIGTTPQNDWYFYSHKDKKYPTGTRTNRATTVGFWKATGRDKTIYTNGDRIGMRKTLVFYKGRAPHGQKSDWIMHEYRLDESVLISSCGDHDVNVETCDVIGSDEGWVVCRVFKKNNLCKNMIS
Method in brief: as §1

GST-NTL8 NAC domain = target: T6, GST-NTL8 NAC domain (Arabidopsis thaliana, UniProt Q9XIN7 14-156)
T6 sequence: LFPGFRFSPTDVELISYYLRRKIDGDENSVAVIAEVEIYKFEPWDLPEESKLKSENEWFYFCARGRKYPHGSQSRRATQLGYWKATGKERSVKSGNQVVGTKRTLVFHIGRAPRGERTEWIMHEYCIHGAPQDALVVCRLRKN
Method in brief: as §1

GST-SND1(1-203) = target: T7, GST-SND1(1-203) (Arabidopsis thaliana, UniProt Q9LPI7 1-203)
T7 sequence: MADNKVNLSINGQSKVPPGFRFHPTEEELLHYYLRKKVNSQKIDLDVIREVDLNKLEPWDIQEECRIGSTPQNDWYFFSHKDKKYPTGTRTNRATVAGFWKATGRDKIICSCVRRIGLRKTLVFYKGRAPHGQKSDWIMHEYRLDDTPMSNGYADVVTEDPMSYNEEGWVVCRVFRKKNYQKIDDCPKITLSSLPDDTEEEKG
Method in brief: as §1

GST-VND3 NAC domain = target: T8, GST-VND3 NAC domain (Arabidopsis thaliana, UniProt Q9FH59 12-162)
T8 sequence: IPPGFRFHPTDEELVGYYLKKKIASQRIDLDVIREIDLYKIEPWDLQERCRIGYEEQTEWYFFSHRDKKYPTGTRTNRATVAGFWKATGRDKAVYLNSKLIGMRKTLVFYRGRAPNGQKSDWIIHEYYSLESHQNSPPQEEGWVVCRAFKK
Method in brief: as §1

GST-VND7 NAC domain = target: T9, GST-VND7 NAC domain (Arabidopsis thaliana, UniProt Q9C8W9 9-158)
T9 sequence: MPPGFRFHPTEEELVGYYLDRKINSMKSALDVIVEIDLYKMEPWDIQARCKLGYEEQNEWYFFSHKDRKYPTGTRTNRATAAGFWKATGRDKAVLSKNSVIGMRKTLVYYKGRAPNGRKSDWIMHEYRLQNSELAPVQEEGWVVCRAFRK
Method in brief: as §1

GST-ANAC019 NAC domain = target: T10, GST-ANAC019 NAC domain (Arabidopsis thaliana, UniProt Q9C932 14-162)
T10 sequence: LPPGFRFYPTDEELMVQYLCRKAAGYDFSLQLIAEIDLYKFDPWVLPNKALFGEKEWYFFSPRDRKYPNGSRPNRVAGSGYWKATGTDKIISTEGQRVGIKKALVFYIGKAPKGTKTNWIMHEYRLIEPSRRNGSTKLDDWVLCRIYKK
Method in brief: as §1

GST-NAP(1-166) = target: T11, GST-NAP(1-166) (Arabidopsis thaliana, UniProt O49255 1-166)
T11 sequence: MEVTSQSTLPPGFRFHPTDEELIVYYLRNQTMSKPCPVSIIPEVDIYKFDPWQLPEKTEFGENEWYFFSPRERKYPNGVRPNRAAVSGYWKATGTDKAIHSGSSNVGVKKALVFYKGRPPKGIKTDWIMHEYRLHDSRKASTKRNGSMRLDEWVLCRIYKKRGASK
Method in brief: as §1

Sequence | binding signal (GST-ANAC092(1-176)) [E-score] | binding signal (GST-NTL6(1-168)) [E-score] | binding signal (GST-ANAC055(1-171)) [E-score] | binding signal (GST-ATAF1 NAC domain) [E-score] | binding signal [1] [E-score] | binding signal (GST-NST2(1-184)) [E-score] | binding signal (GST-NTL8 NAC domain) [E-score] | binding signal (GST-SND1(1-203)) [E-score] | binding signal (GST-VND3 NAC domain) [E-score] | binding signal (GST-VND7 NAC domain) [E-score] | binding signal (GST-ANAC019 NAC domain) [E-score] | binding signal (GST-NAP(1-166)) [E-score]
GTTGCTTA | 0.342 | 0.425 | 0.0695 | 0.0821 | 0.393 | 0.327 | 0.13 | 0.469 | 0.0814 | 0.14 | – | –
GCGTGTTA | 0.415 | – | 0.174 | 0.141 | 0.432 | 0.178 | – | 0.199 | 0.212 | 0.113 | 0.214 | 0.227
CGCACGCA | 0.401 | – | 0.241 | 0.0589 | 0.42 | 0.213 | – | 0.229 | 0.213 | 0.232 | 0.291 | 0.291
ACGTCTCT | 0.0939 | – | 0.412 | 0.452 | 0.243 | 0.175 | – | 0.0793 | 0.418 | 0.442 | 0.451 | 0.381
ACGTCACC | 0.452 | – | 0.32 | 0.311 | 0.463 | 0.237 | – | 0.408 | 0.239 | 0.28 | 0.308 | 0.356
ATTGCTTA | 0.273 | 0.423 | – | – | 0.319 | 0.288 | 0.0937 | 0.457 | 0.16 | 0.172 | – | –
TAAAGCAA | 0.138 | 0.134 | – | – | 0.293 | 0.262 | 0.15 | 0.42 | 0.135 | 0.228 | – | –
ACACGCAT | 0.462 | – | 0.335 | 0.292 | 0.468 | 0.242 | – | 0.295 | 0.351 | 0.33 | 0.346 | 0.332
GATGCGTA | 0.368 | – | 0.227 | 0.239 | 0.416 | 0.185 | – | 0.415 | 0.267 | 0.186 | 0.216 | 0.182
TCACGGAA | 0.363 | – | 0.432 | 0.332 | 0.381 | – | – | 0.219 | 0.381 | 0.436 | 0.465 | 0.383
ACGGAACA | 0.224 | – | 0.418 | 0.304 | 0.289 | 0.166 | – | 0.217 | 0.352 | 0.409 | 0.418 | 0.336
ATGGCGTG | 0.443 | – | 0.138 | 0.17 | 0.456 | 0.227 | – | 0.249 | 0.151 | 0.155 | 0.196 | 0.161
CACGGCAG | 0.39 | – | 0.403 | 0.307 | 0.426 | 0.0722 | – | 0.11 | 0.412 | 0.384 | 0.457 | 0.227
ACGGCACG | 0.34 | – | 0.34 | 0.286 | 0.404 | 0.133 | – | 0.0651 | 0.217 | 0.233 | 0.291 | 0.324
CACGTCAC | 0.445 | – | 0.396 | 0.374 | 0.464 | 0.217 | – | 0.328 | 0.362 | 0.395 | 0.4 | 0.344
ACGCAAGC | 0.466 | – | 0.295 | 0.148 | 0.478 | 0.299 | – | 0.417 | 0.344 | 0.332 | 0.35 | 0.294
